{
  "source": "PubChem BioAssay (EPA / NIEHS)",
  "note": "Calls of active or inactive are those of the source. How the source made its calls: active means hit-call score of the fitted dose curve at least 0.9, where 1 is the maximum; inactive means score below 0.9.",
  "data": [
    {"read-out": "Lipoprotein lipase (LPL), LPL (gene 4023)", "assay": "LTEA_HepaRG_LPL: Life Technologies and Expression Analysis (LTEA) Assay for Lipoprotein lipase (LPL) using HepaRG (AID 2283515)", "details": "mRNA level, 48 h; actives raise or lower the signal", "method_in_brief": "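Read-out is LPL transcript level by qRT-PCR, normalized to three housekeeping genes and fitted bidirectionally against the DMSO control. Human HepaRG cells received chemicals for 48 h at up to 100 uM.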", "values": [
      {"smiles": "Cc1ccccc1O", "outcome": "inactive"},
      {"smiles": "CC1=C2C[C@H]3[C@@H](CC=C4C[C@@H](O)CC[C@@]43C)[C@@H]2CC[C@]12O[C@@H]1C[C@H](C)CN[C@H]1[C@H]2C", "outcome": "inactive"},
      {"smiles": "CO/C=C(/C(=O)OC)c1ccccc1COc1cccc(C(F)(F)F)n1", "AC50": "9.42 µM (active)"},
      {"smiles": "C[C@]12CCC(=O)C=C1CC[C@@H]1[C@@H]2CC[C@]2(C)C(=O)CC[C@@H]12", "outcome": "inactive"},
      {"smiles": "CN(C)c1nc(=O)n(C2CCCCC2)c(=O)n1C", "outcome": "inactive"},
      {"smiles": "Oc1c(Cl)c(Cl)c(Cl)c(Cl)c1Cl", "AC50": "5.08 µM (active)"},
      {"smiles": "O=S(=O)(O)C(F)(F)C(F)(F)C(F)(F)C(F)(F)F", "outcome": "inactive"},
      {"smiles": "CCC(C)c1cc([N+](=O)[O-])cc([N+](=O)[O-])c1O", "note": "(centres undefined)", "AC50": "0.758 µM (active)"},
      {"smiles": "ClC(Cl)=C(c1ccc(Cl)cc1)c1ccc(Cl)cc1", "outcome": "inactive"},
      {"smiles": "CC#Cc1cc(C)nc(Nc2ccccc2)n1", "AC50": "3.75 µM (active)"},
      {"smiles": "CCC(C)(c1ccc(O)cc1)c1ccc(O)cc1", "outcome": "inactive"},
      {"smiles": "CCOC(=O)C(O)(c1ccc(Cl)cc1)c1ccc(Cl)cc1", "AC50": "9.14 µM (active)"},
      {"smiles": "CCNc1nc(NC(C)C)nc(SC)n1", "outcome": "inactive"},
      {"smiles": "O=C(O)C(F)(F)C(F)(F)C(F)(F)C(F)(F)C(F)(F)C(F)(F)C(F)(F)C(F)(F)F", "AC50": "79.5 µM (active)"}
    ]}
  ]
}
